Inconclusive results are not listed. Where a call stands in place of a potency, no number is given. A number with no mark means an inactive call. The source made the active and inactive calls. The call rests on the fitted dose curve; in most records, active means well fitted curve in the direction sought with a large enough effect; inconclusive means small, poorly fitted or top-dose-only effect, or another doubt; inactive means no such curve, though single readings can be large; an effect the other way counts as inactive or inconclusive.
Key:
[1] = target: Rap guanine nucleotide exchange factor 3 (Homo sapiens) (UniProt O95398); experiment: Confirmatory qHTS for agonist of cAMP-regulated guanine nucleotide exchange factor 3 (EPAC1) (AID 1645881);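 further: EPAC1 catalysed release of BODIPY-GDP from Rap1B seen as fluorescence loss; nearly all actives have a fitted effect of over 75% in size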
Rap guanine nucleotide exchange factor 3 (Homo sapiens), sequence (O95398 whole entry, looked up): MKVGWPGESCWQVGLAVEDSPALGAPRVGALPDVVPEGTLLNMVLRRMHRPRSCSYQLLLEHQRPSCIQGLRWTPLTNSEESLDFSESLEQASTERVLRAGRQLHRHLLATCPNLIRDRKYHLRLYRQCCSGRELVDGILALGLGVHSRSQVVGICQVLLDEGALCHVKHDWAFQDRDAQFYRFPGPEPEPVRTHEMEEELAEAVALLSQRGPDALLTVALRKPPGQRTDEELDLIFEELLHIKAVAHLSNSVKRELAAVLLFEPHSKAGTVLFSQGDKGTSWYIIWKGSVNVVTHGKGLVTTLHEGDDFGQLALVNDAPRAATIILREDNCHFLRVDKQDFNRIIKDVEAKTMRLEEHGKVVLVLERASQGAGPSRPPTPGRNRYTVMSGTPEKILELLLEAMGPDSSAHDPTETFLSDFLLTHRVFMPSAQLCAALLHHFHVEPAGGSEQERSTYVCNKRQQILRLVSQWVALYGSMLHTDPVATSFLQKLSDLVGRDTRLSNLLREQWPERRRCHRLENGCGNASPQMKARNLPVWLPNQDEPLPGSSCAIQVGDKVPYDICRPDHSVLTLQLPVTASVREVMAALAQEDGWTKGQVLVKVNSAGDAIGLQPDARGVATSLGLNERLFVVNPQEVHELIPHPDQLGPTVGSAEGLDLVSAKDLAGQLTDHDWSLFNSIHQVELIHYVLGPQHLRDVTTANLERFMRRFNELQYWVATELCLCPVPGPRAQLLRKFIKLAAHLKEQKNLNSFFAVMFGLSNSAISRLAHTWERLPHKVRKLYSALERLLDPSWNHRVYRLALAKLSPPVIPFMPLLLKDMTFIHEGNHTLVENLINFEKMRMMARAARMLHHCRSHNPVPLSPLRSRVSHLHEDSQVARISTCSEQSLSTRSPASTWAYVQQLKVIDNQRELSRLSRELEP

[2] = target: Rap guanine nucleotide exchange factor 4 (Homo sapiens) (UniProt Q8WZA2); experiment: Confirmatory qHTS for agonist of cAMP-regulated guanine nucleotide exchange factor 4 (EPAC2) (AID 1645884);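 further: nucleotide exchange releases bodipy-GDP from Rap1 and this lowers its fluorescence; nearly all actives have a fitted effect of over 65% in size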
Rap guanine nucleotide exchange factor 4 (Homo sapiens), sequence (Q8WZA2 whole entry, looked up): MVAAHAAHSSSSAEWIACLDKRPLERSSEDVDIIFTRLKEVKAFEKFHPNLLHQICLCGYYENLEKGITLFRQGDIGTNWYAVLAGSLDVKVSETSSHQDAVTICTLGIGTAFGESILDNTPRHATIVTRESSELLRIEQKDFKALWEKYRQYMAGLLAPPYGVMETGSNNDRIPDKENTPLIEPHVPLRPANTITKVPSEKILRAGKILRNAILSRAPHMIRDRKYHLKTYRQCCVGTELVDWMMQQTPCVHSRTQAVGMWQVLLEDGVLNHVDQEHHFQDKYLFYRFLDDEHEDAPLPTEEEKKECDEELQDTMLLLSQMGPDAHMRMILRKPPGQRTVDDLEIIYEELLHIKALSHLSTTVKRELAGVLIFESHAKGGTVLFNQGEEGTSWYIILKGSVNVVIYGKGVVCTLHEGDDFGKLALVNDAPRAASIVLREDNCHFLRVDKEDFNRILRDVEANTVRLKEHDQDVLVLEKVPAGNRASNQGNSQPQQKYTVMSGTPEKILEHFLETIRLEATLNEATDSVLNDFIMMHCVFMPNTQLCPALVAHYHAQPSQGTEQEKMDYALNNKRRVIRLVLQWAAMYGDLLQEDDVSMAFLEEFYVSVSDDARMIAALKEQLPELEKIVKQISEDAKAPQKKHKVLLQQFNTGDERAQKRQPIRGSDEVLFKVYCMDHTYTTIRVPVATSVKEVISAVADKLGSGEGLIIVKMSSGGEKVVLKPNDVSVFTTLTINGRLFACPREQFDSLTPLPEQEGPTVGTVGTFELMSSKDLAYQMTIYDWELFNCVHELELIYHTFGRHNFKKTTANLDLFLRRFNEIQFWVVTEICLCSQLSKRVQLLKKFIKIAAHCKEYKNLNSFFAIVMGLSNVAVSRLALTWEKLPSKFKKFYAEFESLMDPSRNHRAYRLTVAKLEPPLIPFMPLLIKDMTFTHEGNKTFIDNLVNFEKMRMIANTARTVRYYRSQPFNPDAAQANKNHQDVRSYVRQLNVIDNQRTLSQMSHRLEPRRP

[3] = target: Rap guanine nucleotide exchange factor 4 (Homo sapiens) (UniProt Q8WZA2); experiment: Confirmatory qHTS for antagonist of cAMP-regulated guanine nucleotide exchange factor 4 (EPAC2) (AID 1645885); further: nearly all actives have a fitted effect of over 25% in size; further: potency means the concentration at half of the fitted maximal effect
[4] = target: Rap guanine nucleotide exchange factor 3 (Homo sapiens) (UniProt O95398); experiment: Counterscreen qHTS for antagonist of cAMP-regulated guanine nucleotide exchange factor 3 (EPAC1) (AID 1645888);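 further: fluorescence loss as bound BODIPY-GDP is released from Rap1B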
Procedure, shortened: (§1)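 Rap1B–BODIPY-GDP (250 nM) with 50 uM GDP; compounds pin-transferred to 9.74 nM–152 uM final (activator) or from 7.32 nM upwards (inhibitor). Fluorescence Ex/Em 480/540 nm read at 5 and 30 min, then after adding cAMP or buffer, at room temperature.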

[5] = target: Rap guanine nucleotide exchange factor 3 (Homo sapiens) (UniProt O95398); experiment: Counterscreen qHTS for agonist of cAMP-regulated guanine nucleotide exchange factor 3 (EPAC1) (AID 1645889); further: nearly all actives have a fitted effect of over 40% in size; further: potency means the concentration at half of the fitted maximal effect
Procedure, shortened: as §1

Compound | Potency [1] | Potency [2] | Potency [3] | Potency [4] | Potency [5] | outcome [3] | activation [2] | activity change, negative = inhibition [4] | activation [5]
Cn1c(COc2ccccc2C(C)(C)C)nc2ccccc21 | inactive | inactive | inactive | inactive | 15.8 µM (active) |  |  |  | 
O=C(O)c1ccc(N/N=C/c2cn(Cc3ccccc3F)c3ccccc23)cc1 | inactive | inactive | inactive | inactive | inactive |  |  |  | 
Cc1cc(N2CCN(c3cccc(C(F)(F)F)c3)CC2)n2nc(-c3ccccc3C)nc2n1 | inactive | inactive | inactive | inactive | inactive |  |  |  | 
O=C(O)CCc1ccc(-c2ccc(Br)cc2)n1-c1ccc(O)cc1 | inactive | inactive | 42.6 µM (active) | inactive | inactive |  |  |  | 
Cc1ccc(Cl)cc1NC(=O)Nc1cn(CC(C)C)c(=O)c2ccccc12 | inactive | inactive |  | inactive | inactive | inactive [at 12.7 µM] |  |  | 
COc1cccc(C2CC(c3cccs3)=NN2C(=O)c2ccco2)c1O (stereo not given) | inactive |  | inactive |  |  |  | 3.1% [at 17.1 µM, percent relative to cAMP agonist control] | -12.7% [at 30.8 µM] | 8.43% [at 30.8 µM]
NS(=O)(=O)c1ccc(CCNC(=O)Cc2ccc(S(=O)(=O)N3CCCC3)s2)cc1 | inactive |  | inactive |  |  |  | 2.8% [at 17.1 µM, percent relative to cAMP agonist control] | 7.67% [at 30.8 µM] | 24% [at 30.8 µM]
Cc1nc2c(C(=O)NCc3ccc(F)cc3)c[nH]n2c(=O)c1Cl | inactive | inactive | inactive | inactive | inactive |  |  |  | 
Cc1cc(-c2ccc(C(C)C)c(S(=O)(=O)N3CCC(C)CC3)c2)on1 | inactive |  | inactive |  |  |  | 8.04% [at 17.1 µM, percent relative to cAMP agonist control] | -17.5% [at 30.8 µM] | 0.648% [at 30.8 µM]
COc1ccccc1C(CCN(Cc1ccccc1)C(C)=O)c1ccco1 (stereo not given) | inactive |  | inactive |  |  |  | 8.17% [at 17.1 µM, percent relative to cAMP agonist control] | -15.7% [at 30.8 µM] | 10.4% [at 30.8 µM]
COc1cc(O)c(C(CC(=O)N2CCCC(C)C2)c2ccc3c(c2)OCO3)c(OC)c1 (stereo not given) | inactive |  | inactive |  |  |  | -10.6% [at 17.1 µM, percent relative to cAMP agonist control] | -20% [at 30.8 µM] | 13.2% [at 30.8 µM]
Cc1c(N=Cc2cc(Br)cc(Br)c2O)cccc1C(=O)O | inactive |  | inactive |  |  |  | -1.44% [at 17.1 µM, percent relative to cAMP agonist control] | -0.566% [at 30.8 µM] | 3.4% [at 30.8 µM]
C[C@H]1CN([C@@H](C)CO)C(=O)c2cccc(NC(=O)C3CC3)c2O[C@H]1CN(C)S(=O)(=O)c1ccccc1 | inactive | inactive | inactive | inactive | inactive |  |  |  | 
CCOc1ccc(-n2c(C)nc3cc(C(=O)NCc4ccc(C)cc4)ccc32)cc1 | inactive | inactive | inactive | inactive | inactive |  |  |  | 
CCCn1nc([N+](=O)[O-])c(C(C#N)c2nc3ccccc3o2)c(Cl)c1=O (stereo not given) | inactive | inactive | 37.9 µM (active) | inactive | inactive |  |  |  | 
Cc1ccc(C(=O)Cc2ccccc2)c(O)c1 | inactive |  | inactive |  |  |  | 0.272% [at 17.1 µM, percent relative to cAMP agonist control] | -3.71% [at 30.8 µM] | 23.4% [at 30.8 µM]
COCCn1c(SCC(=O)c2c(C)[nH]c3ccccc23)nc2cc(C(=O)NC(C)C)ccc2c1=O | inactive | inactive | inactive | inactive | inactive |  |  |  | 
O=C(NN1C(=O)/C(=C/C=C/c2ccco2)SC1=S)c1ccncc1 | inactive | inactive | inactive | inactive | inactive |  |  |  | 
Cc1ccc2nc3sc(C(=O)Nc4c(C)[nH]c(=O)[nH]c4=O)c(N)c3cc2c1 | inactive |  | inactive |  |  |  | 4.59% [at 17.1 µM, percent relative to cAMP agonist control] | 2.13% [at 30.8 µM] | 5.21% [at 30.8 µM]
CC(C)c1cccc(-c2ccc3c(c2)S(=O)(=O)c2cccc(C(=O)O)c2C3=O)c1 | inactive | inactive | inactive | inactive | inactive |  |  |  | 
CCOC(=O)C1Nc2ccc(C(F)(F)F)cc2C2C=CCC12 (stereo not given) | inactive |  | inactive |  |  |  | 1.4% [at 17.1 µM, percent relative to cAMP agonist control] | -11.7% [at 30.8 µM] | 11.6% [at 30.8 µM]
COc1ccc(C(C#N)N2CCC(c3ccccc3)=N2)cc1 (stereo not given) | inactive | inactive | 7.57 µM (active) | inactive | inactive |  |  |  | 
CCCCC(CC)COC1(c2ccccc2)OC(=O)c2ccccc21 (stereo not given) | inactive | inactive | inactive | inactive | inactive |  |  |  | 

Compound | Potency [1] | Potency [2] | Potency [3] | Potency [4] | Potency [5] | outcome [3] | activation [2] | activity change, negative = inhibition [4] | activation [5]
NS(=O)(=O)c1ccc(N/N=C/c2ccccc2C(=O)O)c([N+](=O)[O-])c1 | inactive | inactive | inactive | inactive | inactive |  |  |  | 
Cc1cc(Cl)ccc1OCCCC(=O)OCC(=O)c1c(N)n(C)c(=O)n(C)c1=O | inactive |  | inactive |  |  |  | 11.9% [at 17.1 µM, percent relative to cAMP agonist control] | -16.7% [at 30.8 µM] | 27.4% [at 30.8 µM]
COc1ccc(S(=O)(=O)NC(=O)C2(C)CCN2C(=O)C2(c3ccccc3)CCCC2)cc1 (stereo not given) | inactive |  | inactive |  |  |  | -3.86% [at 17.1 µM, percent relative to cAMP agonist control] | -2.65% [at 30.8 µM] | -0.406% [at 30.8 µM]
CC(C)C[C@H]1COCCS(=O)(=O)N1Cc1cccc(Cl)c1 | inactive |  | inactive |  |  |  | 5.51% [at 17.1 µM, percent relative to cAMP agonist control] | -14.3% [at 30.8 µM] | 2.08% [at 30.8 µM]
O=C(NNc1c2ccccc2nc2ccccc12)c1ccccc1O | inactive | inactive | inactive | inactive | inactive |  |  |  | 
COc1ccc(-c2cnnc(N/N=C/c3ccc(O)c(O)c3)n2)cc1 | inactive | inactive | inactive | inactive | inactive |  |  |  | 
COc1ccc(S(=O)(=O)Nc2ccc3cn[nH]c3c2)cc1C | inactive | inactive | 67.5 µM (active) | inactive | inactive |  |  |  | 
O=C(N/N=C/c1ccccc1O)/C(=C/c1ccccc1)CCO | inactive | inactive | inactive | inactive | inactive |  |  |  | 
COC(=O)c1ccc(-c2ccc(/C=N/N3C(=O)C4C5C=CC(C6CC56)C4C3=O)o2)cc1 (stereo not given) | inactive |  | inactive |  |  |  | 1.41% [at 17.1 µM, percent relative to cAMP agonist control] | -3.98% [at 30.8 µM] | 7.8% [at 30.8 µM]
COc1ccccc1N1CCN(CC(O)COc2ccc(C)cc2C(C)(C)C)CC1 (stereo not given) | inactive | inactive | inactive | inactive | inactive |  |  |  | 
N#C/C(=C\c1ccc(OCc2ccc(C(=O)O)cc2)cc1)C(=O)N1CCOCC1 | inactive | inactive | 21.3 µM (active) | inactive | inactive |  |  |  | 
O=c1c2ccccc2nc(/C=C/c2cccnc2)n1Cc1ccccc1 | inactive |  | inactive |  |  |  | 2.62% [at 17.1 µM, percent relative to cAMP agonist control] | -16.6% [at 30.8 µM] | 22.2% [at 30.8 µM]
Cc1ccc(NC(=O)CN2C(=O)S/C(=C/c3ccc(O)c([N+](=O)[O-])c3)C2=O)cc1C | inactive | inactive | inactive | inactive | inactive |  |  |  | 
O=C(Nc1nc(-c2ccc(Cl)cc2)cs1)C1=COCCO1 | inactive |  | inactive |  |  |  | 5.12% [at 17.1 µM, percent relative to cAMP agonist control] | -14.7% [at 30.8 µM] | 13.1% [at 30.8 µM]
CCOc1ccc(C(=O)N/N=C/c2cc(Cl)ccc2[N+](=O)[O-])cc1 | inactive |  | inactive |  |  |  | 3.37% [at 17.1 µM, percent relative to cAMP agonist control] | -12.2% [at 30.8 µM] | 15.5% [at 30.8 µM]
Cc1cccc(NC(=O)CSCC(=O)N(C)CCOc2ccc(Cl)cc2)c1 | inactive | inactive | inactive | inactive | inactive |  |  |  | 
COc1ccc(OC)c(N2C(=O)[C@@H]3C(c4ccccc4Cl)=NO[C@@H]3C2=O)c1 | inactive | inactive | 6.01 µM (active) | inactive | inactive |  |  |  | 
O=C(Cn1ncc(Cl)c(Cl)c1=O)NC(=O)NC1CCCCC1 | inactive |  | inactive |  |  |  | 3.69% [at 17.1 µM, percent relative to cAMP agonist control] | -1.53% [at 30.8 µM] | 9.51% [at 30.8 µM]
Cc1ccc(-c2nc3ccc(C)cn3c2Cc2ccccc2C(F)(F)F)cc1 | inactive | inactive | inactive | inactive | inactive |  |  |  | 
CC(C)(C)C(=O)Nc1cccc(C(=O)OCc2cc(=O)n3nc(C4CCCCC4)sc3n2)c1 | inactive | inactive |  | inactive | inactive | inactive [at 12.7 µM] |  |  | 
CN1CCN(C(=O)c2ccc(COc3ccc(C(C)(C)C)cc3)o2)CC1 | inactive |  | inactive |  |  |  | 8.37% [at 17.1 µM, percent relative to cAMP agonist control] | 8.52% [at 30.8 µM] | 9.82% [at 30.8 µM]
CCc1ccc(N=C2NC(=O)/C(=C/c3cc(Br)c(OCC(=O)O)c(OC)c3)S2)cc1 | inactive |  | inactive |  |  |  | -6.04% [at 17.1 µM, percent relative to cAMP agonist control] | -19.5% [at 30.8 µM] | 15.5% [at 30.8 µM]
COc1cc(CN(C)CC2CCCN(CCc3ccccc3F)C2)cc(Cl)c1OC (stereo not given) | inactive | inactive | inactive | inactive | inactive |  |  |  | 

Source: PubChem BioAssay (NCATS)
